{"source": "the supplement of paper PMC12339681", "note": "Structures can show the parent of a compound that is named as a salt.", "data": [{"test_system": "PBMC-derived induced microglia-like cells (piMGLC)", "assay": "synaptosome phagocytic index relative to DMSO control (fraction of DMSO); higher = more phagocytosis", "details": "concentration: 10 uM (2 uM for compounds listed in Table S2); pretreatment time: 24 h; assay time: 3 h", "values": [{"compound": "CCN(CC)CC#CCOC(=O)C(O)(c1ccccc1)C1CCCCC1", "note": "(stereo unspecified) [Oxybutynin]", "synaptosome phagocytic index": 0.889}, {"compound": "CC(C)CCn1c(CN2CCN(C(=O)C3CC3)CC2)nc2c1c(=O)n(C)c(=O)n2C", "synaptosome phagocytic index": 0.707}, {"compound": "CCCN[C@H]1CCc2nc(N)sc2C1", "note": "[Pramipexole_(dihydrochloride)]", "synaptosome phagocytic index": 0.906}, {"compound": "N[C@H](C(=O)O)[C@H](O)c1ccc(O)c(O)c1", "note": "[Droxidopa]", "synaptosome phagocytic index": 0.507}, {"compound": "Oc1c(I)cc(Cl)c2cccnc12", "note": "[Clioquinol]", "synaptosome phagocytic index": 0.393}, {"compound": "CN1C[C@@H]2[C@H](C1)[C@H]2CN(Cc1ccc(F)c(Cl)c1)C(=O)c1cn(C)cn1", "synaptosome phagocytic index": 0.691}, {"compound": "C#Cc1cccc(Nc2ncnc3cc(OCCOC)c(OCCOC)cc23)c1", "note": "[Erlotinib]", "synaptosome phagocytic index": 0.798}, {"compound": "NC1CCN(c2cccc(Cl)n2)CC1", "synaptosome phagocytic index": 0.648}, {"compound": "NCc1c[nH]c(=S)n1[C@H]1CCc2c(F)cc(F)cc2C1", "note": "[Nepicastat_(hydrochloride)]", "synaptosome phagocytic index": 0.936}, {"compound": "C[C@H]1COc2c(N3CCN(C)CC3)c(F)cc3c(=O)c(C(=O)O)cn1c23", "note": "[Levofloxacin]", "synaptosome phagocytic index": 1.16}, {"compound": "O=C1N=C(O)NC1(c1ccccc1)c1ccccc1", "note": "[Phenytoin_(sodium)]", "synaptosome phagocytic index": 0.725}, {"compound": "O=C(O)c1cc(/N=N/c2ccc(S(=O)(=O)Nc3ccccn3)cc2)ccc1O", "note": "[Sulfasalazine]", "synaptosome phagocytic index": 0.883}, {"compound": "COc1ncc(F)cc1CNc1ccc(Cc2c[nH]c3ncc(C)cc23)c(F)n1", "synaptosome phagocytic index": 0.951}, {"compound": "CC(CN(C)C)CN1c2ccccc2CCc2ccccc21", "note": "(stereo unspecified) [Trimipramine_(maleate)]", "synaptosome phagocytic index": 0.449}, {"compound": "CO/N=C(\\C(=O)N[C@@H]1C(=O)N2C(C(=O)O)=C(COC(C)=O)CS[C@H]12)c1csc(N)n1", "note": "[Cefotaxime_(sodium_salt)]", "synaptosome phagocytic index": 0.951}, {"compound": "CCCN[C@H]1CCc2nc(N)sc2C1", "note": "[Pramipexole]", "synaptosome phagocytic index": 0.882}, {"compound": "Cc1cccc(C)c1OCC(=O)N[C@@H](Cc1ccccc1)[C@@H](O)C[C@H](Cc1ccccc1)NC(=O)[C@H](C(C)C)N1CCCNC1=O", "note": "[Lopinavir]", "synaptosome phagocytic index": 0.253}, {"compound": "CCCN(CCC)S(=O)(=O)c1ccc(C(=O)O)cc1", "note": "[Probenecid]", "synaptosome phagocytic index": 0.701}, {"compound": "CCN1CCN(Cc2ccc(Nc3ncc(F)c(-c4cc(F)c5nc(C)n(C(C)C)c5c4)n3)nc2)CC1", "note": "[Abemaciclib]", "synaptosome phagocytic index": 0.228}, {"compound": "O=c1c(-c2ccc(O)cc2)coc2cc(O)cc(O)c12", "note": "[Genistein]", "synaptosome phagocytic index": 0.792}, {"compound": "Nc1nc(NC2CC2)c2ncn([C@H]3C=C[C@@H](CO)C3)c2n1", "note": "[Abacavir_(sulfate)]", "synaptosome phagocytic index": 1.1}, {"compound": "CC[C@@]1(O)C(=O)OCc2c1cc1n(c2=O)Cc2cc3c(CN(C)C)c(O)ccc3nc2-1", "note": "[Topotecan_(Hydrochloride)]", "synaptosome phagocytic index": 0.354}, {"compound": "CN1CCN(c2cc(-c3ccncc3)c(-c3ccc4ccccc4c3)nn2)CC1", "synaptosome phagocytic index": 0.903}, {"compound": "OCCN1CCN(CCCN2c3ccccc3Sc3ccc(Cl)cc32)CC1", "note": "[Perphenazine]", "synaptosome phagocytic index": 0.197}, {"compound": "CC(C)Cc1ccc(C(C)C(=O)O)cc1", "note": "(stereo unspecified) [Ibuprofen]", "synaptosome phagocytic index": 0.74}, {"compound": "O=C(O)Cc1ccccc1Nc1c(Cl)cccc1Cl", "note": "[Diclofenac]", "synaptosome phagocytic index": 1.01}, {"compound": "COC1(c2sc3c(N4CCOCC4)nc(-c4cnc(N)nc4)nc3c2C)COC1", "synaptosome phagocytic index": 0.384}, {"compound": "C=CC(N)CCC(=O)O", "note": "(stereo unspecified) [Vigabatrin]", "synaptosome phagocytic index": 0.918}, {"compound": "CC(=O)N[C@@H](CS)C(=O)O", "note": "[Acetylcysteine]", "synaptosome phagocytic index": 0.86}, {"compound": "Nc1ccccc1NC(=O)c1ccc(CNC(=O)OCc2cccnc2)cc1", "note": "[Entinostat]", "synaptosome phagocytic index": 0.753}, {"compound": "CC1OC2(CS1)CN1CCC2CC1", "note": "(stereo unspecified) [Cevimeline_(hydrochloride_hemihydrate)]", "synaptosome phagocytic index": 0.63}, {"compound": "COC(=O)N[C@H](C(=O)N[C@@H](Cc1ccccc1)[C@@H](O)CN(Cc1ccc(-c2ccccn2)cc1)NC(=O)[C@@H](NC(=O)OC)C(C)(C)C)C(C)(C)C", "note": "[Atazanavir_(sulfate)]", "synaptosome phagocytic index": 0.81}, {"compound": "COc1c(N2CCNC(C)C2)c(F)cc2c(=O)c(C(=O)O)cn(C3CC3)c12", "note": "(stereo unspecified) [Gatifloxacin]", "synaptosome phagocytic index": 0.702}, {"compound": "C[C@]1(c2nc3c(C(N)=O)cccc3[nH]2)CCCN1", "note": "[Veliparib]", "synaptosome phagocytic index": 0.721}, {"compound": "NS(=O)(=O)Cc1noc2ccccc12", "note": "[Zonisamide]", "synaptosome phagocytic index": 0.742}, {"compound": "Cc1cc(NC(=O)Cc2ccc(F)c(Cl)c2)n(C2CCCCC2)n1", "synaptosome phagocytic index": 0.77}]}]}
